Screens as filed in PubChem.
Only some compounds are listed: those with a hit (about 4% of all), similar ones and a draw of the others.
CSC inhib = cancer stem cell inhibition | cancer stem cell-like cells viability, luminescence | inhibition, % at 7.5 µM | 300,000 tested, 1.1% active; in the data active means inhibition above about 75%; tested in HMLE shEcad cells
Beta apoptosis = beta cell apoptosis inhibition; AID 435005; protection from apoptosis, % (test concentration not listed); 300,000 tested, 0.8% active; INS-1E cytokine-induced death, ATP luminescence, 48 h; percent of positive-control rescue, neutral wells zero;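 active means Every replicate reaches about 75%, or at least half do and their mean reaches it too, limit read from the data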;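 further: 0% = cytokine-treated negative control wells and 100% = positive control rescue; higher means more ATP so stronger rescue from cytokine killing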
Gli-Sufu block = antagonists of Gli-Sufu signaling | AID 588413 | 340,000 tested, 0.74% active | inhibition, % at 5 µM | Sufu-KO-LIGHT fibroblasts, Gli luciferase reporter luminescence;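 active means inhibition above about 55%, limit read from the data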;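 further: 0% = DMSO-treated cells and 100% = wells with medium but no cells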
Mdm2-MdmX inh = human Mdm2/MdmX binding inhibition; O15151+Q00987; SaOS-2 split-luciferase Mdm2/MdmX complementation, luminescence; inhibition, % at 8 µM; 330,000 tested, 3% active; AID 485346;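 active means inhibition of at least 50% at 8 µM in the primary screen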
Target sequence (O15151 whole entry, looked up): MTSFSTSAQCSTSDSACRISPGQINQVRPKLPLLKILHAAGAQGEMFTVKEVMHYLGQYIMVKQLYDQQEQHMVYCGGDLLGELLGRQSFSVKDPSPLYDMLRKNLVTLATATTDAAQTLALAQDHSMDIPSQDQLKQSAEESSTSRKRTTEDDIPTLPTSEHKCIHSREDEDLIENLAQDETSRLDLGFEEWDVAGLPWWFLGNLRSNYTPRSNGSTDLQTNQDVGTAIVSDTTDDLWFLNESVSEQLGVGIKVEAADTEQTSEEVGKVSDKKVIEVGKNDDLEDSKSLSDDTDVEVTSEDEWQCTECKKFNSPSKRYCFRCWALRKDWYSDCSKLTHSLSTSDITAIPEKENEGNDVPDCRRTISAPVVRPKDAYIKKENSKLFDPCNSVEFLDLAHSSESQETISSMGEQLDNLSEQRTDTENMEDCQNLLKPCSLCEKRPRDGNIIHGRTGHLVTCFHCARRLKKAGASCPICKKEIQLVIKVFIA
Target sequence (Q00987 whole entry, looked up): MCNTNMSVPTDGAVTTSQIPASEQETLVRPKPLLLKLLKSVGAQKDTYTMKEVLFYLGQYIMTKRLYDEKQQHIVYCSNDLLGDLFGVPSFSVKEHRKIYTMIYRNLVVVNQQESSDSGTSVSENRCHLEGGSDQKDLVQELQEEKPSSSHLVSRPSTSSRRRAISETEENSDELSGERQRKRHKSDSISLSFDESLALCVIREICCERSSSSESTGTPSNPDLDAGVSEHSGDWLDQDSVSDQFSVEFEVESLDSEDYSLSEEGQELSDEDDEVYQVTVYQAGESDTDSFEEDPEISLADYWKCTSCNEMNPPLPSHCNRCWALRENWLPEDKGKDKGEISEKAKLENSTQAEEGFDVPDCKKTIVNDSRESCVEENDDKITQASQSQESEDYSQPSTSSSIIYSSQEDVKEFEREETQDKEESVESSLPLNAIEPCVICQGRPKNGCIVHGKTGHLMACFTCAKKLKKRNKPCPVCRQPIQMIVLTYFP
Shn3 3UTR inh = reduces Shn3 3'UTR luciferase signal in osteoblasts; Clone20 osteoblast Shn3 3'UTR firefly luciferase, 24 h; inhibition, % at 12.5 µM; 360,000 tested, 0.52% active; AID 588674;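 active means mean inhibition of at least 75% with every replicate also reaching 75%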;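 further: 0% = median of neutral control wells and 100% = pilot-screen positive control compound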
PAX8 inh HTS = PAX8 transcriptional activity inhibition | RMG-I TPO-luciferase reporter, SteadyGlo, 24 h | inhibition, % at 12.6 µM | 360,000 tested, 1.2% active | AID 652154;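 active means mean replicate inhibition at least 60% with every replicate also reaching 60%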;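 further: luciferase light reporting Pax8 driven TPO promoter activity; plate controls were median of neutral control wells for no effect and mitoxantrone controls for full effect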
Mdm2-MdmX conf = human Mdm2/MdmX binding inhibition, confirmed; shares compounds with Mdm2-MdmX inh; luminescent assay; inhibition, % at 8 µM; 10,000 tested, 55% active; AID 489028; in the data active means inhibition above about 40%
FLuc counter = counter-screen for Mdm2/MdmX inhibitors: full-length luciferase. 6,200 tested, 77% active. SaOS-2 full-length luciferase counterscreen, luminescence. inhibition, % at 8 µM. AID 504607. shares compounds with Mdm2-MdmX inh;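 active means mean inhibition at 8 µM reaching about 37%, which flags the compound as non-specific, limit read from the data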;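 further: p53-null SaOS-2 cells with luciferase driven by a doxycycline-inducible promoter; compound on cells about two nights before reading with doxycycline added after day one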
* hit, by the source's call; ? = inconclusive; / = no result given.

SMILES | CSC inhib | Beta apoptosis | Gli-Sufu block | Mdm2-MdmX inh | Shn3 3UTR inh | PAX8 inh HTS | Mdm2-MdmX conf | FLuc counter
COCC#Cc1ccc([C@@H]2[C@@H](C#N)N(C(=O)NC3CCCC3)[C@@H]2CO)cc1 | / | / | / | / | / | 9 | / | /
O=c1cc(-c2ccc(O)c(O)c2)oc2ccc3ccccc3c12 | / | / | -53 | 55* | 78 | -20 | 74* | 131*
CC(=O)c1sc(NC(=O)c2cc(-c3ccccc3)nn2-c2ccccc2)nc1C | 13 | -6 | 14 | 32 | 4 | -4 | / | /
COc1ccc(S(=O)(=O)N[C@@H]2CC[C@H](CCn3cc(C(C)C)nn3)O[C@@H]2CO)cc1 | / | / | / | / | / | -3 | / | /
C[C@@H]1CN([C@@H](C)CO)C(=O)c2cc(NS(=O)(=O)c3ccc(F)cc3)ccc2O[C@@H](C)CCCCO[C@@H]1CN(C)Cc1ccc(C(=O)O)cc1 | / | / | / | / | / | -8 | / | /
O=C(O)c1cc(N/N=C/c2c(O)ccc3ccccc23)ccc1Cl | 11 | -10 | -37 | -71 | -84 | -168 | / | /
CCOC(=O)c1cc2sccc2n1CC(=O)N1CCCc2ccccc21 | -9 | 6 | 6 | 20 | -19 | / | / | /
COc1ccc(S(=O)(=O)Nc2ccc3c(c2)C(=O)N([C@H](C)CO)C[C@H](C)[C@H](CN(C)S(=O)(=O)c2ccc(Cl)cc2)OCCCC[C@@H](C)O3)cc1 | / | / | / | / | / | 1 | / | /
O=c1cc(N2CCN(c3ccccc3)CC2)[nH]c(=O)n1C1CCCCC1 | 49 | -28 | 6 | 67* | 19 | / | 66* | 56*
Cc1noc(C)c1S(=O)(=O)Nc1ccc2c(c1)CC(=O)N([C@@H](C)CO)C[C@@H](C)[C@H](CN(C)S(=O)(=O)c1c(C)noc1C)O2 | / | / | / | / | / | -24 | / | /
COc1cc(CNCCO)cc(Br)c1OCc1ccccc1Cl | 29 | 7 | -19 | 57* | -11 | / | 14 | /
COc1ccccc1Cn1c(=O)c2ccccc2n2c(Sc3ncnc4sccc34)nnc12 | 11 | -27 | 5 | 76* | 58 | 19 | 30 | /
COc1ccc(C(NC(=O)CC(C)C)c2c(O)ccc3ccccc23)cc1 (stereo not given) | 13 | -6 | -10 | 9 | 12 | 12 | / | /
Cc1cccc(-c2noc(CN(C(=O)c3ccc4c(c3)OCO4)C(C)C)n2)c1 | 7 | 1 | 5 | -4 | 0 | / | / | /
CC(C)(C)c1ccc(C(O)CCCN2CCC(C(O)(c3ccccc3)c3ccccc3)CC2)cc1 (stereo not given) | 10 | ? | 0 | 99* | 97* | -18 | 88* | 42*
Cc1noc(C)c1NC(=O)N[C@H]1CC[C@@H](CC(=O)N2CCCCC2)O[C@H]1CO | / | / | / | / | / | -21 | / | /
COc1cc(NC(=O)c2cnc(NCc3ccccc3)nc2C)cc(OC)c1OC | 0 | 4 | 14 | 29 | 15 | 21 | / | /
CCOc1cc(/C=C2\CN(CC)C/C(=C\c3ccc(O)c(OCC)c3)C2=O)ccc1O | / | / | -2 | 96* | 97* | 13 | 97* | 57*
O=C(C[C@@H]1C/C=C/CC[C@H](Cc2ccc(F)cc2)C(=O)OC[C@@H](Cc2ccccc2)NC1=O)N[C@H](CO)Cc1ccccc1 | 105* | 124* | -11 | 96* | 54 | 103* | 93* | 30
O=C(/C(=C\c1ccccc1)c1nc2ccccc2[nH]1)c1ccc(Cl)cc1 | 79* | 3 | -36 | 100* | -65 | -259 | -54 | /
COC(=O)c1cc(=O)n(-c2ccc(F)cc2)c(=Nc2ccc(F)cc2)s1 | 16 | -1 | -3 | 42 | 59 | 53 | / | /
Cc1noc(C)c1NC(=O)Nc1ccc2c(c1)CC(=O)N([C@H](C)CO)C[C@@H](C)[C@H](CN(C)C(=O)Nc1c(C)noc1C)O2 | / | / | / | / | / | -26 | / | /
COc1ccccc1-c1nnc2n1N=C(c1ccc(O)c(O)c1)CS2 | -14 | 30 | 50 | 50* | 13 | / | 58* | 140*
C[C@H](CO)N1C[C@H](C)[C@H](CN(C)S(C)(=O)=O)Oc2ccc(NC(=O)CCCN(C)C)cc2CC1=O | / | / | / | / | / | -12 | / | /
CNC(=O)C[C@H]1CC[C@@H]2[C@H](COc3ccc(NC(=O)Nc4ccc(Cl)cc4)cc3C(=O)N2C)O1 | / | / | / | / | / | -11 | / | /
SMILES | CSC inhib | Beta apoptosis | Gli-Sufu block | Mdm2-MdmX inh | Shn3 3UTR inh | PAX8 inh HTS | Mdm2-MdmX conf | FLuc counter
O=C(Nc1ccc(S(=O)(=O)N2CCCC2)cc1)c1ccc2c(=O)n3c(nc2c1)CCCCC3 | -7 | 0 | 23 | 39 | 48 | 29 | / | /
O=C(Nc1ccc(F)cc1)Nc1cc(OCC(F)(F)F)cc(OCC(F)(F)F)c1 | 51 | 106* | 21 | 89* | 90* | 83* | 90* | 52*
C/C(CCC12CC3CC(CC(C3)C1)C2)=N\NC(N)=S | 19 | 14 | 40 | 31 | 2 | / | / | /
CC(C)c1ccc(O)c(=O)cc1 | / | / | / | / | 41 | 12 | / | /
N#C/C(=C\c1cn(CCOc2ccccc2F)c2ccccc12)C(=O)NCc1cccs1 | 12 | -1 | -7 | 54* | 5 | 27 | 21 | /
C[C@H]1CN([C@@H](C)CO)C(=O)c2cc(NC(=O)Nc3ccccc3)ccc2O[C@H]1CN(C)S(=O)(=O)c1cccs1 | / | / | / | / | / | 17 | / | /
COc1cc2c(cc1NC(=O)c1cccc([N+](=O)[O-])c1)oc1ccccc12 | 7 | 17 | 3 | 71* | 28 | / | 15 | /
CSc1c(CC(=O)Nc2ccccc2C(F)(F)F)n(Cc2ccccc2)c2ccccc12 | 6 | 11 | 9 | 74* | 19 | 4 | 40 | 107*
CN1c2ccc(Br)cc2[C@H]2[C@H](CCN2C(=O)CN2CCOCC2)[C@@H]1CO | / | / | / | / | / | -22 | / | /
CCOc1ccc(-n2c(C)cc(C(=O)CCl)c2C)cc1 | 17 | 36 | 5 | 94* | 77 | 17 | 55* | 88*
CCOC(=O)c1ccc(Nc2nc(=O)c3cccnc3s2)cc1 | 31 | -2 | -64 | 71* | -19 | / | 41* | 73*
C[C@@H]1CN([C@H](C)CO)C(=O)Cc2cc(NC(=O)Nc3ccccc3)ccc2O[C@@H]1CN(C)Cc1ccc2c(c1)OCO2 | 13 | -1 | 16 | 53* | 4 | 16 | 18 | /
O=[N+]([O-])c1cccc(-c2ccc(/C=N/Nc3nc(N4CCCCC4)nc(N4CCCCC4)n3)o2)c1 | / | 9 | 17 | 46 | 17 | -2 | / | /
O=C(COc1ccc(C(=O)c2ccccc2)cc1)NCc1ccc(F)cc1 | 0 | 0 | -1 | 63* | 19 | 16 | 67* | 76*
COc1nn(-c2ccccc2)c(=O)c(Cl)c1Cl | 1 | -8 | -4 | 100* | 2 | 117* | 62* | 18
C=CCn1cnc2c(c1=O)c1nc3ccccc3nc1n2/N=C/c1cc(OC)c(OC)c(OC)c1 | 41 | 102* | 4 | 86* | 66 | / | 75* | 65*
